As a reminder, the viability is a read-out of living cells in per cent, often relative to untreated cells. For orientation: inhibition means the drop in the measured response relative to a control, in per cent.

Records with an inconclusive call do not appear. Active and inactive are the calls of the source.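 The calls were made as follows, unless noted: active = viability increase at or above a cutoff of the median across tested compounds plus 3 SD (cut at about 8.5% in these data, passing the limit was not always enough); inconclusive = some gains above the cutoff, reason not given; inactive = the rest.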

A short description of test [1]: reducers of endogenous Her2 protein level, primary screen, SKBR3 breast tumor cells, AlphaScreen, ATP viability (AID 461;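 active = Her2 level under about 52% in both replicate screens, with viability over 70% of control, limit read from the data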;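 as to Her2 level: lower value means less Her2 protein in the cells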;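 as to viability: percent of carrier control wells set as 100% viability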). The conditions noted are these: 18-24 h, measured here: SKBR3 viability, ATP luminescence, at 10 µM. (In Alpha technology, singlet oxygen from a donor bead excites a nearby acceptor bead.)
For test [2], the target named is Receptor tyrosine-protein kinase erbB-2 (Homo sapiens) (UniProt P04626). Described as above. Particulars: 18-24 h, at 10 µM, stronger effect = lower value.
A short description of test [3]: SK-BR-3 cell growth inhibitors, pilot screen, 24 h, human (AID 572;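 active = viability at or below 10% of carrier control in both of two separate runs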;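 also: compound exposure lasted between 18 and 24 h rather than exactly 24 h; 100% = carrier-treated control wells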). The conditions noted are these: SK-BR-3 viability, CellTiter-Glo luminescence, at 10 µM, stronger effect = lower value. (In ATP-based viability assays light output follows the ATP content of the culture.)
A short description of test [4]: HUVEC growth inhibition – cell-based, human, primary screen (AID 575;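 active = viability at or below 30% in both replicate assays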;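 also: 100% = median of untreated cell wells with 0.1% DMSO on each plate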). The conditions noted are these: HUVEC proliferation, CellTiter-Glo luminescence, 72 h; at 10 µM; stronger effect = lower value.
A short description of test [5]: growth inhibitors of H69AR lung tumor, primary screen, human, duplicate replicates (AID 580;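 active = viability at or under a set limit in both replicates, limit being median viability minus 3 SD, cut at about 48% in these data, passing the limit was not always enough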;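 also: 100% = mean luminescence of untreated wells and 0% = no signal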). The conditions noted are these: H69AR lung tumor cells viability, ATP luminescence, 72 h; at 10 µM; stronger effect = lower value.
A short description of test [6]: reversal of MRP1-mediated doxorubicin resistance, pilot screen, H69AR cells, doxorubicin co-treatment (AID 601;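 active = viability loss from added drug above about 55%, and viability with drug at most 40%, in both replicates, limit read from the data, passing the limit was not always enough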). The conditions noted are these: CellTiter-Glo, 72 h, at 10 µM; for differential viability (reversal): stronger effect = higher value.
The nature of test [7]: 384-well plate pilot, post-Golgi transport modulator project, inhibition of yeast transport mutant growth (AID 636; in the data active = inhibition above about 31%). Particulars: absorbance 615 nm, about 18 h, stronger effect = higher value.
The nature of test [8]: growth suppression of yeast trafficking mutant, preliminary HTS, modulators of trafficking downstream of Golgi apparatus project, 1536-format plate, OD 615 nm (AID 637; in the data active = inhibition above about 30%). The conditions noted are these: yeast transport mutant growth, absorbance 615 nm, 18 h; stronger effect = higher value.
Test [9] can be described thus: OD615 S. cerevisiae growth inhibition, permissive medium, pilot counter-assay, permissive growth control for S. cerevisiae lifespan shortening project (AID 705;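 active = growth inhibition above 25% in both replicates, a cutoff set 3 SD above the mean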). The conditions noted are these: OD615, 24 h, at 10 µM, stronger effect = higher value.
Test [10] can be described thus: Restrictive medium S. cerevisiae growth inhibition, OD615, pilot screen of yeast lifespan reduction project, restrictive growth control (AID 706;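 active = growth inhibition above a set limit, 3 SD over mean compound inhibition, in both replicates, cut at about 43% in these data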;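 also: modified DeaD lifespan yeast strain shifted to restrictive glucose medium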). The conditions noted are these: OD615, 48 h, at 10 µM, stronger effect = higher value.
Test [11] in a line: viability gain of MRP-1-high H69AR cells under doxorubicin, pilot screen, MRP-1 activator project, CellTiter-Glo, duplicate (AID 807).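 Also: compound pretreatment 18-22 h then 72 h combined with doxorubicin; 0% = doxorubicin alone and 100% = vehicle without doxorubicin.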 Particulars: H69AR viability with doxorubicin, CellTiter-Glo luminescence; at 10 µM; stronger effect = higher value.
Test [12] is described as follows: growth suppression of beta-catenin knockout HCT116, pilot screen, human colon tumor cells (AID 823;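 active = cell viability at or below a set limit in both duplicate runs, the limit being the all-compound median minus 4 SD, cut at about 23% in these data, passing the limit was not always enough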;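 also: 0% = wells killed by 20 µM Hyamine and 100% = untreated DMSO cell wells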). The conditions noted are these: CellTiter-Glo, 60 h, at 10 µM, stronger effect = lower value.
A short description of test [13]: growth suppression of PTEN-deleted HCT116, pilot screen, cell-based, HCT116 clonal line, CellTiter-Glo (AID 824;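 active = viability at or below 27.92% in each of two runs, the all-compound median minus 4 SD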;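 also: 0% = 20 µM Hyamine control and 100% = vehicle cell control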). The conditions noted are these: 60 h, at 10 µM, stronger effect = lower value.
Test [14] in a line: inhibitors of the yeast RAM network, pilot screen, dse1pr::URA3 reporter, 5-FOA selection (AID 869;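 active = inhibition over a set limit, the all-compound mean plus 3 SD, in both replicate runs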;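 also: 0% = DMSO wells with no growth and 100% = 10 µM 1-NA-PP1 with full growth; RAM network block rescues cells from 5-FOA so hits raise OD615 growth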). Particulars: S. cerevisiae dse1pr::URA3 5-FOA growth, OD615, 2 d; at 10 µM; stronger effect = higher value; strain carries analog-sensitive mutant Cbk1 kinase.
The nature of test [15]: RAM signaling pathway blockade in yeast – S. cerevisiae, Pdr1DBD-CYC8 efflux-inhibited sensitized strain, primary screen (AID 1298;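 active = RAM network inhibition above 8.4% in each of two replicates, 3 SD over the compound average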;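 also: 0% = DMSO untreated cells without growth and 100% = 10 µM 1-NA-PP1 full growth; higher means more yeast growth rescued from 5-FOA killing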). The conditions noted are these: S. cerevisiae cbk1-as DSE1-URA3 strain, 5-FOA growth OD615, 2 d; at 50 µM; stronger effect = higher value.
The mark [16] stands for this setting: H69AR cells + 2 uM doxorubicin, measured here: viability with 2 uM doxorubicin, stronger effect = lower value.
Setting [17] is: H69AR cells, compound alone cytotoxicity.

Sequence of Receptor tyrosine-protein kinase erbB-2 (Homo sapiens) (P04626 whole entry, looked up): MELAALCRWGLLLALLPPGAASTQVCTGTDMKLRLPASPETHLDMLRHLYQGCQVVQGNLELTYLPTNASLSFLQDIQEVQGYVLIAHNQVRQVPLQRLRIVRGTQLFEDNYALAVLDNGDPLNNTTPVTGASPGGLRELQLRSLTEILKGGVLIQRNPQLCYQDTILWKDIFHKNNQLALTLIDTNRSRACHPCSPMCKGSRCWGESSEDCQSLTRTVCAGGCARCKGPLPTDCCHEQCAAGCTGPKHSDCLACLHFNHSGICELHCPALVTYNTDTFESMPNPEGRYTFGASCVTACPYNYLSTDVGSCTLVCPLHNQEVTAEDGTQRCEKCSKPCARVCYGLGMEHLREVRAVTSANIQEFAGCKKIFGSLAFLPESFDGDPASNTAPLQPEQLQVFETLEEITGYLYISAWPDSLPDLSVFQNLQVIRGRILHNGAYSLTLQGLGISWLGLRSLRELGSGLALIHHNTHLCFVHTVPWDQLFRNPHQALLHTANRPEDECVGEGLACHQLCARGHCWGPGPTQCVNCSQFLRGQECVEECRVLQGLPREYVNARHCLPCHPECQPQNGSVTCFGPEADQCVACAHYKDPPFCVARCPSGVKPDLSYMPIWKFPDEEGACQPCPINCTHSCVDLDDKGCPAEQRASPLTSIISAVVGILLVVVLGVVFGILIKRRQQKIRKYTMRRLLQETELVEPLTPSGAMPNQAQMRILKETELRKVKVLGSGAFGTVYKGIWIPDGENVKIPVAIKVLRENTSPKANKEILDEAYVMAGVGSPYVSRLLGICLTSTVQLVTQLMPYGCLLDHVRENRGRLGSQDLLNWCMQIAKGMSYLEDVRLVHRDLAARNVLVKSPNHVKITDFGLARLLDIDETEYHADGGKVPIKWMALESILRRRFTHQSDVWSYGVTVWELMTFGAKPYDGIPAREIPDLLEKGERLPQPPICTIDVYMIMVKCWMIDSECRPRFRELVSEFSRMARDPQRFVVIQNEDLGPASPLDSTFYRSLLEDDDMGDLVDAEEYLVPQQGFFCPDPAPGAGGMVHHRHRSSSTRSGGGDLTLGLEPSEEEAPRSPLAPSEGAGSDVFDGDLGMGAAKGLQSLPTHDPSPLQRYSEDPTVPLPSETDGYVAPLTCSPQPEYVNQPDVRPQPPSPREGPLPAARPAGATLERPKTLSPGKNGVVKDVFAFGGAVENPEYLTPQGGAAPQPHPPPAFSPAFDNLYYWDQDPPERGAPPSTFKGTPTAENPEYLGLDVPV

Regarding `CCOc1ccccc1C1C(C(=O)Nc2ccc(OC)cc2)=C(C)Nc2nc(CCCO)nn21` (centres undefined), the viability in test [1] is 87.5%; in test [3] it was 87.5% (inactive); in test [4] it was 84.4% (inactive); in [5], 91.3% (inactive); in test [6] (setting [16]), 82.6%; in [6] (setting [17]), 91.3%. Further, the viability in test [12] was 109% (inactive); in test [13], 98.7% (inactive). The Her2 level in test [2] was 89.5% (inactive). In addition, in test [6] (H69AR cells + 2 uM doxorubicin), the differential viability (reversal) was 8.7% (inactive). Further, the inhibition was -0.4% (inactive) in [7], -2.17% (inactive) in test [8] and 0.865% (inactive) in test [14]. Also, the figures for the growth inhibition in test [9] and in test [10] were -9.82% (inactive) and -7.01% (inactive), respectively. Besides, in test [11], the viability increase was -0.17% (inactive). In addition, the RAM network inhibition in [15] was 1.36% (inactive).

For the compound `O=C(NCCN1C(=O)C2C3C=CC(C3)C2C1=O)N1CCOCC1` (centres undefined), the viability in test [1] is 89.5%; in test [3] it was 89.5% (inactive); in [4], 90.2% (inactive); in test [5], 93.7% (inactive); in test [6] (setting [16]), 88.9%; in [6] (setting [17]), 93.7%. Further, the viability in test [12] is 105% (inactive); in test [13], 94.9% (inactive). In test [2], the Her2 level is 106% (inactive). For the same compound, the differential viability (reversal) in test [6] (H69AR cells + 2 uM doxorubicin) was 4.75% (inactive). Besides, the inhibition in [7] was 0.67% (inactive); in test [8] it was -2.5% (inactive); in test [14], 1.08% (inactive). Besides, the results for the growth inhibition in [9] and in [10] were -8.54% (inactive) and 8.98% (inactive), respectively. The viability increase in [11] is -1.43% (inactive). Besides, the RAM network inhibition in test [15] was 0.73% (inactive).

Consider `Cc1cccc(N2C(=O)CC(N3CCN(c4cccc(C(F)(F)F)c4)CC3)C2=O)c1` (centres undefined), for which the viability is 94.5% in [1]; 94.5% (inactive) in test [3]; 73.2% (inactive) in test [4]; 96.9% (inactive) in test [5]; 90.8% in test [6] (setting [16]); 96.9% in test [6] (setting [17]). Besides, the values for the viability in test [12] and in test [13] were 97.3% (inactive) and 97.8% (inactive), respectively. The Her2 level in test [2] was 74.5% (inactive). Further, the differential viability (reversal) in test [6] (H69AR cells + 2 uM doxorubicin) is 6.09% (inactive). In addition, the inhibition in test [7] is -2.86% (inactive); in [8], -9% (inactive); in [14] it was 1.32% (inactive). Also, the results for the growth inhibition in test [9] and in test [10] were -12.6% (inactive) and -8.65% (inactive), respectively. Also, the viability increase in test [11] was 3.91% (inactive). Moreover, the RAM network inhibition in [15] was 5.57% (inactive).

With `CNC(=O)c1ccccc1NC(=O)c1c(O)c2c([nH]c1=O)CCCC2`, the viability was 112% in test [1]; 112% (inactive) in test [3]; 98.9% (inactive) in test [4]; 109% (inactive) in test [5]; 99.9% in test [6] (setting [16]); 109% in test [6] (setting [17]). The figures for the viability in test [12] and in test [13] were 88.9% (inactive) and 94.5% (inactive), respectively. The Her2 level in test [2] is 79% (inactive). The differential viability (reversal) in test [6] (H69AR cells + 2 uM doxorubicin) is 8.66% (inactive). Besides, the inhibition is -1.71% (inactive) in [7], 0.48% (inactive) in test [8] and 1.7% (inactive) in [14]. The values for the growth inhibition in [9] and in [10] were -17.1% (inactive) and -10.1% (inactive), respectively. Also, in [11], the viability increase was -2.56% (inactive). Also, in [15], the RAM network inhibition is 3.36% (inactive).

Consider `Cc1ccc(S(=O)(=O)N2CCC(C(=O)N3CCN(Cc4ccccc4)CC3)CC2)cc1`, for which the viability is 99% in test [1]; 99% (inactive) in test [3]; 100% (inactive) in test [4]; 85.3% (inactive) in test [5]; 101% in test [6] (setting [16]); 85.3% in test [6] (setting [17]). In addition, the results for the viability in test [12] and in [13] were 90.5% (inactive) and 92.6% (inactive), respectively. For the same compound, the Her2 level in test [2] is 91% (inactive). Also, the differential viability (reversal) in test [6] (H69AR cells + 2 uM doxorubicin) is -15.4% (inactive). The results for the inhibition in [7], in test [8] and in test [14] were -1.73% (inactive), -0.33% (inactive) and 2.2% (inactive), respectively. The results for the growth inhibition in test [9] and in test [10] were -8.33% (inactive) and 0.335% (inactive), respectively. Also, the viability increase in test [11] is 1.01% (inactive). Also, in [15], the RAM network inhibition is 4.44% (inactive).

In the case of `COc1ccc(C(NC(=O)c2ccco2)c2ccc(OC)c(OC)c2)cc1` (centres undefined), the viability in [1] is 93%; in test [3], 93% (inactive); in test [4] it was 89.2% (inactive); in [5] it was 96.2% (inactive); in test [6] (setting [16]), 81.1%; in [6] (setting [17]) it was 96.2%. The viability in test [12] was 98.2% (inactive); in test [13] it was 96.4% (inactive). In addition, in test [2], the Her2 level is 84% (inactive). The differential viability (reversal) in test [6] (H69AR cells + 2 uM doxorubicin) is 15.1% (inactive). For the same compound, the inhibition in test [7] is -8.11% (inactive); in test [8] it was -3.17% (inactive); in [14], 1.3% (inactive). The values for the growth inhibition in test [9] and in test [10] were -14.2% (inactive) and -19.3% (inactive), respectively. In [11], the viability increase is -4.05% (inactive). Further, in test [15], the RAM network inhibition was 2.41% (inactive).

With `Clc1cccc(N2CCN(Cc3nc(-c4ccccc4)no3)CC2)c1`, the viability was 90.5% in [1]; 90.5% (inactive) in [3]; 109% (inactive) in test [4]; 91.3% (inactive) in [5]; 95.4% in test [6] (setting [16]); 91.3% in [6] (setting [17]). Also, the viability in [12] is 91.5% (inactive); in [13] it was 90% (inactive). Further, the Her2 level in test [2] was 96% (inactive). Besides, in [6] (H69AR cells + 2 uM doxorubicin), the differential viability (reversal) was -4.04% (inactive). For the same compound, the inhibition in test [7] is 0.53% (inactive); in [8], -6.5% (inactive); in test [14], -1.2% (inactive). The results for the growth inhibition in [9] and in test [10] were 3.02% (inactive) and 0.865% (inactive), respectively. Moreover, the viability increase in test [11] is -2.61% (inactive). Moreover, the RAM network inhibition in test [15] was 4.99% (inactive).

For the origin of these results see PubChem BioAssay.
